Only some compounds are listed: those with a hit (about 6.1% of all), similar ones and a draw of the others.
D1 potentiator = enhances dopamine response at the human D1 receptor. P21728. HEK293 TREx D1 cells, calcium flux, dopamine EC20 potentiation. potentiation, % at 10 µM. 0.036% of 360,000 active. AID 504651; in the data active = potentiation above about 30%; note: 0% is about no effect
D3 ag = activates the human D3 dopamine receptor | 0.58% of 410,000 active | P35462 | AID 652048 | max activation, % | D3R DiscoveRx beta-arrestin cells, luminescence, 90 min; in the data active = max activation above about 30%; note: 0% is about no effect
Target sequence (P35462 whole entry, looked up): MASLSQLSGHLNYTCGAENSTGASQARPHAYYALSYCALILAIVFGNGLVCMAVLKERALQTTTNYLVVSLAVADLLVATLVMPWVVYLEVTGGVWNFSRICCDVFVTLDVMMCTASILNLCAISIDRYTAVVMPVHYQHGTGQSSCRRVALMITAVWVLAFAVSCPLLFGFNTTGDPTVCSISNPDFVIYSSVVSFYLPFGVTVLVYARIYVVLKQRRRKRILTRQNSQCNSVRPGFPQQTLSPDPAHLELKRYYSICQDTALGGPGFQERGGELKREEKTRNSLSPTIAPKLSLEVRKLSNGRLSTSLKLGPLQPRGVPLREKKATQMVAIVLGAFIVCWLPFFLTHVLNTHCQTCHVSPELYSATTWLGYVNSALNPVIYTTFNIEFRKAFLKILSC
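Agonist-mode cell screen: cells plated at 1500/well and incubated overnight at 37 °C, then exposed to library compounds for 90 min at 37 °C. Detection reagent was added for 30–60 min at room temperature, and luminescence was read.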
DRD3 antagonist = blocks the human D3 dopamine receptor; P35462; D3R cells, DiscoveRx beta-arrestin luminescence, antagonist mode; active compounds read low; max response, negative = inhibition, %; 2.5% of 360,000 active; AID 652054; in the data active = max response below about -50%; inconclusive = no clear call, values can overlap the other calls; note: % is set by controls: 0 for no effect and ±100 for the full control effect
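Cells expressing the human receptor were seeded at 1500 cells/well, incubated overnight at 37 degrees C in 5% CO2, then exposed to library compounds with dopamine controls for 90 minutes at 37 degrees C before luminescent detection.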
D1 antag = antagonists of human D1 dopamine receptor. P21728. HEK293 TREx D1 cells, calcium flux, dopamine EC80; active compounds read low. activity change, negative = inhibition, % at 10 µM. 3.2% of 360,000 active. AID 504652; in the data active = activity change below about -30%; note: % is set by controls: 0 for no effect and ±100 for the full control effect
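Antagonism measured as reduced calcium response to an EC80 dopamine addition following 180 s compound pre-read; cells were inducible HEK293 Trex D1 plated overnight at 30 C, read kinetically at 1 cycle/sec.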
D1 agonist = activates the human D1 dopamine receptor; HEK293 T-REx D1 cells, calcium flux, agonist mode; 1% of 360,000 active; activation, % at 2 µM; P21728; in the data active = activation above about 30%; note: 0% is about no effect
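Agonism was scored from calcium flux recorded over 180 s (1 read/s) after pintool compound addition, following a 10-cycle baseline. Cells were inducible force-coupled HEK293 TREx D1, plated overnight at 30 C and loaded with no-wash calcium dye.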
The depositor's hits bear a star; ? = inconclusive; . = no result given.

SMILES | D1 potentiator | D3 ag | DRD3 antagonist | D1 antag | D1 agonist
CCN(CC)c1ccc(NC(=O)c2sc3nc(-c4ccccc4)cn3c2C)cc1 | -2.8 | 0.6 | . | -11.0 | 4.5
CCc1ccc(-n2c(N3CCN(c4cccc(C)c4C)CC3)nc3ccccc3c2=O)cc1 | -0.1 | 5.8 | . | 16.2 | 0.8
CC(=O)Nc1ccc(S(=O)(=O)N2CCN=C2SCc2ccc(C)cc2)cc1 | -2.8 | 9.9 | 9.7 | -41.2* | 23.1
CC(C)CC1(C)NC(=O)N(CC(=O)Nc2ccc3c(c2)CCC3)C1=O (stereo not given) | 2.0 | -6.5 | -55.1* | -2.8 | 2.4
Cc1cc([N+](=O)[O-])ccc1NC(=O)CSc1nccn1C | -3.7 | -7.8 | . | -6.9 | -0.2
O=C(c1cccc(Cl)c1)C1CCCN(S(=O)(=O)c2ccccc2)C1 (stereo not given) | -2.9 | 4.4 | 21.2 | -53.7* | -0.3
FC(F)(F)c1ccccc1NC(=S)Nc1ccccc1 | 1.1 | 3.4 | -15.1 | -34.9* | 0.2
COc1ccc2oc(=O)c(C(=O)NCCc3c(C)[nH]c4ccc(F)cc34)cc2c1 | -1.9 | 8.2 | . | -4.3 | -0.8
Nc1ccc(-c2c3ccc(=O)cc-3oc3cc(O)ccc23)c(C(=O)O)c1 | 1.1 | -27.8 | ? | -0.2 | 355.4*
NS(=O)(=O)c1ccc(CCNC(=O)c2cc(S(=O)(=O)N3CCCCC3)ccc2Cl)cc1 | . | -4.2 | -13.2 | . | .
CCC1(c2ccccc2)SCC(c2ccccc2)=NC1=O (stereo not given) | . | 0.7 | 14.7 | . | .
COc1cc(/C=N/NC(=O)COc2ccc(Cl)cc2)ccc1OS(=O)(=O)c1ccc(C)cc1 | -1.9 | -8.4 | -50.2* | . | 5.2
C/C(COc1ccccc1)=N\NC(=O)c1nnn(-c2nonc2N)c1CSc1ccccc1 | -3.8 | 1.0 | 9.2 | -13.0 | 7.0
Cc1ccccc1NC(=O)CCCNC(=O)c1ccc(Cl)cc1 | 4.2 | 8.2 | 17.2 | -4.1 | 8.3
Cc1ccc(SC(C)C(=O)N2CCCC2)cc1 (stereo not given) | -6.7 | 3.0 | -21.4 | -35.2* | 0.4
CCCC12CN3CC(CCC)(CN(C1)C3c1c[nH]c3ccccc13)C2=O (stereo not given) | -0.1 | 7.6 | . | 7.4 | -0.2
O=C(Nc1ccc2c(c1)OCO2)Nc1cnccn1 | 1.1 | 7.3 | 7.6 | -8.5 | 1.7
CSc1ccc(S(=O)(=O)NCC(=O)OCC(=O)N(Cc2ccccc2)C(C)C)cc1[N+](=O)[O-] | -9.8 | -1.5 | -5.7 | -35.2* | -0.3
C#CCOCCOCCOCCNc1nc(N2CCN(C(=O)CCCCCCCCCCNC(=O)[C@@H](CCC(=O)O)n3cc(CCCCCN)nn3)CC2)nc(N2CCN(C(=O)CCCCCCCCCCNC(=O)[C@H]([C@@H](C)CC)n3cc(CCCCCN)nn3)CC2)n1 | 36.9* | 35.3* | 10.4 | 54.3 | 19.0
O=C(CNC(=O)c1ccccc1)N/N=C/c1ccccc1Cl | 31.8* | -4.0 | 5.3 | -3.3 | 0.2
Cn1nc(C(=O)NCCCN2CCCCC2)c2c1-c1ccccc1SC2 | -5.5 | -15.7 | -7.2 | -30.5* | 4.8
Cn1c(=O)[nH]c(=O)c2c1nc(CN1CCN(c3ccccc3)CC1)n2Cc1c(F)cccc1Cl | -4.0 | -14.2 | . | -18.5 | -1.0
CN(c1ccc(OCC(=O)OCC(=O)Nc2ccc(F)cc2)cc1)S(=O)(=O)c1ccc(Cl)cc1 | -5.0 | -1.9 | 2.9 | -55.6* | 9.0
O=c1c2ccccc2nc(-c2ccco2)n1Cc1ccccc1 | 3.0 | -6.9 | 15.3 | -13.2 | 1.4
O=C(O)c1ccc(N2CCCCCC2)c(N2C(=O)c3ccccc3C2=O)c1 | -4.5 | 3.2 | ? | -27.3 | -0.3
SMILES | D1 potentiator | D3 ag | DRD3 antagonist | D1 antag | D1 agonist
C#CCOCCOCCOCCNc1nc(N2CCN(C(=O)CCCCCCCCCCNC(=O)[C@H]([C@@H](C)CC)n3cc(CCCCCN)nn3)CC2)nc(N2CCN(C(=O)CCCCCCCCCCNC(=O)[C@H](CCCCN)n3cc(CCCC(=O)O)nn3)CC2)n1 | 26.4 | 41.6* | -4.2 | 59.6 | 34.6*
O=C(/C=C/c1ccccc1)NC(=S)NNC(=O)c1ccco1 | 6.3 | 2.5 | 2.7 | -3.1 | -2.5
CCN(C(=O)c1cnc(N2CCOCC2)c2ccccc12)c1cc(C)ccc1C | -1.6 | -0.1 | . | -42.6* | 2.0
O=C1c2ccccc2NC(c2cccc(F)c2)N1Cc1ccco1 (stereo not given) | 1.6 | -25.0 | -61.0* | 3.0 | -0.5
Cc1cc(-c2nnc(-c3cc4ccccc4oc3=O)o2)c(C)n1-c1ccccc1 | -0.7 | -5.1 | -3.8 | -42.6* | 2.7
COC(=O)c1ccc(C)c(NS(=O)(=O)c2ccc(OC)c(OC)c2)c1 | 1.3 | -7.3 | -70.0* | 22.3 | 4.3
COc1cc(N=c2ssnc2Cl)cc(OC)c1 | 3.0 | -8.1 | -71.1* | -3.5 | 4.5
C[C@H]1CN([C@@H](C)CO)C(=O)CCCn2nncc2CO[C@@H]1CN(C)Cc1ccc2c(c1)OCCO2 | . | -4.7 | -24.0 | . | .
COc1ccccc1-c1cc(C(=O)NC(C)c2ccccc2)no1 (stereo not given) | -14.9 | -29.1 | -58.0* | -42.4* | 9.9
S=C(N/N=C/c1ccc(Cl)cc1)N1CCOCC1 | -8.9 | 7.8 | 15.3 | -37.4* | 1.4
Cc1cc(-c2ccc(C)c(S(=O)(=O)NCc3cccs3)c2)on1 | -4.2 | -7.8 | . | -12.8 | 1.8
Cc1[nH]c(=S)c(C#N)c(C)c1CC(=O)c1ccc(Br)cc1 | 2.6 | -16.1 | -16.8 | 4.8 | 4.0
Cc1cc(O)c2c(C)c(CC(=O)NCc3ccccc3Cl)c(=O)oc2c1 | -3.0 | 6.8 | . | -35.2* | 0.6
Cc1c(OCC(=O)NCC(O)c2ccccc2)ccc2c(-c3ccccc3)cc(=O)oc12 (stereo not given) | 0.5 | 32.8* | 34.8 | 2.2 | 2.0
CC(C)C(NS(=O)(=O)c1ccc2c(c1)oc(=O)n2C)C(=O)N1CCN(c2cccc(Cl)c2)CC1 (stereo not given) | -0.7 | -6.0 | . | 5.0 | 2.8
Cc1cccc(N2CCN(C(=O)Cn3c(=O)c4cccn4c4ccc(F)cc43)CC2)c1C | -1.8 | 5.1 | . | 3.0 | 0.8
C/C(=N\NC(=O)c1nnn(-c2nonc2N)c1-c1ccc2c(c1)OCO2)c1cccs1 | 6.3 | -2.9 | -18.3 | 62.1 | 182.9*
Cc1ccc2nc(SCc3ccc([N+](=O)[O-])cc3)nc(C)c2c1 | 2.2 | 11.8 | -15.5 | 4.1 | 0.1
Cc1c(C(=O)N2CCCCC2)c(S(=O)(=O)N2CCN(c3ccc(Cl)cc3)CC2)c(C)n1C | -10.1 | -13.6 | 1.9 | -32.4* | 7.2
CCOc1ccc(-c2c(=O)n(OCc3ccc([N+](=O)[O-])cc3)c3ccccc3[n+]2[O-])c(OCC)c1 | . | 6.4 | 8.5 | . | .
Cc1ccc(S(=O)(=O)NCCc2nnc3ccc(SCc4cccc(F)c4)nn23)cc1 | 0.2 | -4.2 | . | 5.6 | -0.4
O=C(NCC(c1ccco1)N1CCCC1)c1cc2ccccc2s1 (stereo not given) | -2.6 | -19.1 | -59.4* | -5.9 | 4.9
